Test results reported in PubChem BioAssay (Tox21).
Records with an inconclusive call do not appear. Where a call stands in place of a potency, no number is given. Unmarked numbers belong to inactive results. Active and inactive are the calls of the source. Calls come from the whole dose curve; as a rule, active = well fitted cell-killing curve with a large enough effect in the repeat runs; inconclusive = weak or mixed curves, or effect the other way; inactive = flat fitted curve, though single readings scatter.
Potency is the fitted concentration of half-maximal effect.

Assay: qHTS assay to identify small molecule antagonists of the androgen receptor (AR) signaling pathway using the MDA cell line in the presence of 0.5 nM R1881 - cell viability counter screen (AID 1259242); note: nearly all actives have a fitted effect of over 45% in size
Settings: MDA-kb2 viability, CellTiter-Fluor protease fluorescence, 16 h; series mostly up to 92.4 µM
Text: U.S. Tox21 Program National Center for Advancing Translational Sciences [NCATS] NIH Chemical Genomics Center [NCGC] U.S. Environmental Protection Agency [EPA] National Institutes of Environmental Health Sciences [NIEHS] National Toxicology Program [NTP] U.S. Food and Drug Administration [FDA] Tox21 Assay Overview: Androgen receptor (AR) is an important member of the nuclear receptor family. Its signaling plays a critical role in AR-dependent prostate cancer and other androgen related diseases. Considerable attention has been given in the past decades to develop methods to study and screen for the environmental chemicals that have the potential to interfere with metabolic homeostasis, reproduction, developmental and behavioral functions. Therefore AR binding assay for screening androgen antagonists can be used to identify potential endocrine disruptors. MDA-kb2 cells (from ATCC, deposited by Wilson et al.) were used to screen for AR inhibitors against Tox21 compound libraries. These cells are human breast carcinoma cells that were stably transfected with a luciferase reporter gene under control of the MMTV promoter that contains response elements for both androgen receptor (AR) and glucocorticoid receptor (GR). The current screening for identification of AR inhibitors against Tox21 libraries used lower concentration of (0.5 nM) R1881 as a stimulator. The cytotoxicity of the Tox21 compound libraries against MDA-kb2 cell line was tested by measuring live-cell protease activity using CellTiter-Fluor assay in the same wells.
Tox21 Assay Protocol Summary: MDA-kb2 cells (cells cultured without CO2) were dispensed at 3,000 cells/well in 4 uL of culture medium into white wall/solid-bottom 1536-well plates (Corning Life Sciences, Corning, NY) using a Multidrop Combi (ThermoFisher Scientific, Waltham, MA) dispenser. After the assay plates were incubated at a 37C and 0% CO2 for 5 hr, 23 nL of compounds dissolved in DMSO, positive controls or DMSO only was transferred to the assay plate by a Pintool station (Kalypsys, San Diego, CA). The transfer of compounds was followed by the addition of 1 uL of 0.5 nM (final concentration) agonist (R1881)/culture medium using a Flying Reagent Dispenser (FRD, Aurora Discovery, San Diego, CA). The plates were incubated at 37C and 0% CO2 for 16 hr. For cytotoxicity assay, 1 uL of CellTiter-Fluor reagent (Promega Corporation, Madison, WI) was added to each well using the FRD and after 30 min incubation at 37C and 0% CO2, The fluorescence intensity was measured using ViewLux plate reader (PerkinElmer, Shelton, CT).
With Oc1ccc(C2(c3ccc(O)c(C4CCCCC4)c3)CCCCC2)cc1C1CCCCC1 the Potency was 43.3 µM (active). In the case of Cc1cc(C)c(O)c(C(C)(C)C)c1, the Potency is reported as “inactive”. In the case of C=Cc1ccc(O)c(OC)c1, the Potency is reported as “inactive”. In the case of CC1=CC[C@@H](C(C)(C)O)CC1, the Potency is reported as “inactive”. For CC(C)(C)c1ccc(OC2CCCCC2O)cc1 (stereo not given), the Potency was “inactive”. For CC(C=O)c1ccccc1 (stereo not given), the Potency was “inactive”. In the case of CN1CCN(c2ccccc2/C=C2\SCCN(c3ccc(Cl)c(Cl)c3)C2=O)CC1, the Potency is reported as 48.6 µM (active). C=C[Si](C)(C)Cl gave a viability change, negative = cytotoxic of 0.0065% [at 8.39 µM]. In the case of CCCCCCCC/C=C\CCCCCCCC(=O)N(CCO)CCO, the Potency is reported as “inactive”. For CC(O)(c1ccc(Cl)cc1)c1ccc(Cl)cc1, the Potency was “inactive”. With O=C1c2ccccc2C(=O)c2c(Cl)cccc21 the Potency was “inactive”. In the case of C/C=C/C(=O)OCC(C)C, the Potency is reported as “inactive”. With Cc1ccc2nc(-c3ccc(N)cc3)sc2c1S(=O)(=O)O the Potency was “inactive”. For CCCCCc1ccc(O)cc1, the Potency was “inactive”. In the case of NC(=O)C1CO1 (stereo not given), the Potency is reported as “inactive”. For CCOC(=O)C1=NN(c2ccc(Cl)cc2Cl)C(C)(C(=O)OCC)C1 (stereo not given), the Potency was “inactive”. For O=C1OC(=O)c2cc(-c3ccc4c(c3)C(=O)OC4=O)ccc21, the Potency was “inactive”. For C=CCc1cc(S(=O)(=O)c2ccc(O)c(CC=C)c2)ccc1O, the Potency was “inactive”. In the case of O[Si](c1ccccc1)(c1ccccc1)c1ccccc1, the Potency is reported as “inactive”. In the case of Nc1c(Br)cc([N+](=O)[O-])cc1Br, the Potency is reported as “inactive”. For Cc1c[nH]c(=O)[nH]c1=O, the Potency was “inactive”. For CCCCCCCCCCCCS(=O)(=O)Cl, the viability change, negative = cytotoxic was -2.53% [at 19 µM]. For CC/C=C\C/C=C\C/C=C\CCCCCCCC(=O)OC, the Potency was “inactive”. In the case of CC(c1cc(C(C)(C)C)cc(C(C)(C)C)c1O)c1cc(C(C)(C)C)cc(C(C)(C)C)c1O, the Potency is reported as “inactive”. With Oc1ccc(Cl)cc1C1CCCC1 the Potency was “inactive”. With CCCCC/C=C\C=C\C(=O)OCC the Potency was “inactive”. With CSc1ccc(O)cc1C the Potency was “inactive”. In the case of O=C(c1ccccc1)c1ccc(Cl)cc1, the Potency is reported as “inactive”. For O=C(N[C@H](CO)[C@H](O)c1ccc([N+](=O)[O-])cc1)C(Cl)Cl, the Potency was “inactive”. In the case of C=C1C(CCl)(CCl)C2(Cl)C(Cl)C(Cl)C1(Cl)C2(Cl)Cl (stereo not given), the Potency is reported as “inactive”. With Cc1ccc2n[nH]nc2c1 the Potency was “inactive”. In the case of CC(=O)CC(N)=O, the Potency is reported as “inactive”. With [Cl][Dy]([Cl])[Cl] the Potency was “inactive”. In the case of C=Cc1ccncc1, the Potency is reported as “inactive”. In the case of C1CCSC1, the Potency is reported as “inactive”. In the case of S=C1NC=NC2N=CNC12 (stereo not given), the Potency is reported as “inactive”. With O=C1CCC/C=C\CCCCCCCCCC1 the Potency was “inactive”. With CCCCCN=C(N)N/N=C/c1c[nH]c2ccc(OC)cc12 the Potency was 13.3 µM (active). In the case of O=C(Cl)c1ccc(Cl)cc1Cl, the Potency is reported as “inactive”. For CC1CCC(C(C)(C)O)CC1 (stereo not given), the Potency was “inactive”.
